Screening data: PubChem, Broad Institute
Tgondii IFNg – T. gondii growth inhibition with IFN-gamma, primary screen, cell-based. Toxoplasma gondii growth in IFN-gamma-treated host cells; active compounds read low. activity change, negative = inhibition, % (concentration not given with the values). hit rate 3.8% among 69,000; in the data active = activity change below about -70%, passing the limit was not always enough;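 note: host cells are HeLa cells infected with Toxoplasma gondii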
An asterisk follows results filed as active. The sample as a whole holds a higher share of hits than the screen did.

Results for CCOC(=O)c1c(NC(=O)Nc2ccc(C)cc2)sc2c1CCN(C(=O)OCC)C2 ?
Tgondii IFNg: -97.2*

Results for CCCc1cc(-c2cc(NC3CCNCC3)nc3[nH]ccc23)nc(C)n1 ?
Tgondii IFNg: -80.4*

How did Cc1ccsc1CN(C)c1ncnc2c1CCN(C(=O)c1cccnc1)C2 do in these assays?
Tgondii IFNg: -6.5

What do the screens show for `O=c1cc(N2CCOCC2)nc2c3ccccc3ccn12`?
Tgondii IFNg: -2.1

What do the screens show for `CN1CCC(Nc2ncc3ncnc(Nc4ccc(F)c(Cl)c4)c3n2)CC1`?
Tgondii IFNg: -30.2

What do the screens show for `O=C(NCCc1csc(-c2cccc(F)c2)n1)C(=O)Nc1ccc(F)cc1`?
Tgondii IFNg: -37.3

Results for O=C(O)C1c2ccccc2C(=O)N(C2CCCC2)C12CCCCC2 (stereo not given) ?
Tgondii IFNg: -10.6

Results for Cc1oc(C2CCN(S(=O)(=O)CCc3ccccc3)CC2)nc1C(=O)N1CCCCC1 ?
Tgondii IFNg: -2.6

Results for COc1cccc([C@@H]2C[C@H](NC(C)=O)C[C@H](C3CCCCC3)O2)c1F ?
Tgondii IFNg: -32.2

How did CN(C)CC1(O)CCN(C(=O)c2cc(=O)n(-c3ccccc3)[nH]2)C1 (stereo not given) do in these assays?
Tgondii IFNg: -28.3

How did Cc1nc(C)c(C(=O)c2ccccc2)cc1C(=O)c1ccccc1 do in these assays?
Tgondii IFNg: -9.7

Results for OC(c1ccccn1)C1CCN(Cc2cccc3[nH]ccc23)CC1 (stereo not given) ?
Tgondii IFNg: -35.7

What do the screens show for `CCOCC1CN(Cc2cc(C)on2)Cc2nnn(CC3CC3)c21` (stereo not given)?
Tgondii IFNg: 37.0

How did CCN1C(=O)CCc2cc(NS(=O)(=O)c3ccc(C)c(Cl)c3)ccc21 do in these assays?
Tgondii IFNg: -83.2*

How did COc1ccc(CNC(=O)CC2N=C3c4ccccc4N=C(SCc4ccc(F)cc4)N3C2=O)cc1 (stereo not given) do in these assays?
Tgondii IFNg: 1.5

What do the screens show for `CCN1CCC2(CC1)OC(=O)C(C)=C2C(=O)NCCCN1CCCC1=O`?
Tgondii IFNg: 249.6

Results for CCc1ccc(S(=O)(=O)N2CCc3nc(-c4ccc(OC)cc4)sc3C2)cc1 ?
Tgondii IFNg: -14.9

Results for CS(=O)(=O)Nc1ccc2oc3ccccc3c(=O)c2c1 ?
Tgondii IFNg: -92.1*

How did O=S(=O)(c1ccc(F)cc1)N1CCc2nc(-c3ccccc3)sc2C1 do in these assays?
Tgondii IFNg: 45.4

What do the screens show for `CCn1c(C2CCCN(c3ncnc4sc(C)cc34)C2)n[nH]c1=O` (stereo not given)?
Tgondii IFNg: -2.9

How did CC(NC(=O)c1nc(Nc2ccc(F)cc2)c2ccccc2n1)c1ccccc1 (stereo not given) do in these assays?
Tgondii IFNg: -8.1

How did CC(C)N1CCO[C@H]2CN(S(=O)(=O)Cc3ccccc3)CC[C@@H]2C1 do in these assays?
Tgondii IFNg: -4.3

Results for COc1ccc(S(=O)(=O)N(C)C[C@@H]2Oc3ccc(NC(=O)Nc4ccc(C(F)(F)F)cc4)cc3C(=O)N([C@H](C)CO)C[C@H]2C)cc1 ?
Tgondii IFNg: -75.2*

What do the screens show for `Clc1ccc(C2=CC(c3cccs3)n3nnnc3N2)c(Cl)c1` (stereo not given)?
Tgondii IFNg: -63.5

How did COCCNC(=O)[C@H]1C[C@H]2CCN(Cc3csc(C)n3)C[C@H]2O1 do in these assays?
Tgondii IFNg: -0.2

Results for N#Cc1ccc(OCc2ccc(C(F)(F)F)cc2)cc1 ?
Tgondii IFNg: -81.3*

How did CSc1sc(-c2nc(C)cs2)c(C)c1-c1ccn[nH]1 do in these assays?
Tgondii IFNg: -85.6*

Results for Cn1c(SCc2ccccc2)nnc1-c1ccc(C(C)(C)C)cc1 ?
Tgondii IFNg: 1.0

What do the screens show for `Cc1ccc(NC(=O)COc2nc(C)nc3ccccc23)c(C)c1`?
Tgondii IFNg: 3.3

How did Fc1ccccc1-n1cc(-c2ccnc(NCc3ccon3)n2)cn1 do in these assays?
Tgondii IFNg: -76.0*

What do the screens show for `CCOC(=O)c1ccc(N2CCN(C3CCOCC3)CC2)nc1`?
Tgondii IFNg: 7.7

Results for COCC1CN(C(=O)Cc2ccsc2)Cc2ccnn2C1 (stereo not given) ?
Tgondii IFNg: 7.8

Results for COc1ccc(NC(=O)Cn2c(=O)ccc3cc(S(=O)(=O)N4CCCC4)ccc32)cc1 ?
Tgondii IFNg: 2.5

Results for Clc1ccc(CSc2cccs2)cc1 ?
Tgondii IFNg: 10.8

How did CN1CCN(Cc2ccc(-c3ccc(C(N)=O)cc3)nc2)CC1 do in these assays?
Tgondii IFNg: -2.5

Results for Fc1cccc(CSc2nc(Nc3ccc4c(c3)OCO4)c3ccccc3n2)c1 ?
Tgondii IFNg: -48.4

How did O=S(=O)(c1ccc(F)cc1)N1C[C@@H]2[C@H](c3ccccc31)[C@@H](CO)N2Cc1ccccc1Cl do in these assays?
Tgondii IFNg: -2.9
